FLuc counter: inhibits or activates purified firefly luciferase, miR-21 counter-screen. P08659. Potency, µM (doses to about 57.5 µM), for inactives: top-dose activity change, negative = inhibition, actives largely listed as inhibitors. 6.9% of 360,000 active. purified FLuc, Km substrates, luminescence inhibition;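 further: plate controls were vehicle for no effect and reference inhibitor for full effect; nearly all actives have a fitted effect of over 55% in size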
Target sequence (P08659 whole entry, looked up): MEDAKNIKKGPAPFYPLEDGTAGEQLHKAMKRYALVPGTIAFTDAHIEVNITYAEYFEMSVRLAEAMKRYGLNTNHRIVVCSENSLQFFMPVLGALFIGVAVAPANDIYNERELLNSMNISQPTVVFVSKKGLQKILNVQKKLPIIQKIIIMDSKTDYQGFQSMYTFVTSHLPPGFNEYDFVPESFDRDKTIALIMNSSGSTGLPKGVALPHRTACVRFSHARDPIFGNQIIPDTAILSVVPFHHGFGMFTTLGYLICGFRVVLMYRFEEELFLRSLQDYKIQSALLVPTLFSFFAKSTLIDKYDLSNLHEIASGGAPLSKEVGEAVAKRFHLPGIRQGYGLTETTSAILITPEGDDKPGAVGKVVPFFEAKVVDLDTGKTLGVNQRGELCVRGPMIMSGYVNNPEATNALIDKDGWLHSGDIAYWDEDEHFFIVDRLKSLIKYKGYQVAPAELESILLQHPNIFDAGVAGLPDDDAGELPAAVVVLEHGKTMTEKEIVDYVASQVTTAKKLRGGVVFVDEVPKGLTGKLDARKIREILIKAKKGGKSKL
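Purified P. pyralis luciferase (10nM final) with 10uM D-luciferin and 10uM ATP (Km levels) in 50mM Tris acetate pH 7.5, 10mM Mg acetate, 0.01% Tween-20, 0.05% BSA; qHTS 6-point titration, ~60 µM downward; luminescence read.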
ELG1 repair inh: ELG1-dependent DNA repair inhibition | Potency, µM (doses to about 46.1 µM), inactives show at the highest dose activity change, negative = inhibition, actives largely listed as inhibitors | 2.3% of 330,000 active | HEK293T ELG1-luciferase reporter, luminescence, 16 h; DNA damage induced by 5-fluorouridine; further: on the % scale 0 is the no-effect control and ±100 the full control effect; nearly all actives have a fitted effect of over 55% in size
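Luminescence from the luciferase reporter, measured 30 min after ONE-Glo reagent at room temperature, was the read-out. Beforehand, 2,000 cells per well were exposed for 16 hr at 37 °C to 5-fluorouridine together with compound or vehicle.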
Rab9 promoter act: activators of Rab9 promoter. Huh7 Rab9 promoter-luciferase reporter, luminescence, 24 h. 2.8% of 320,000 active. AID 485297. Potency, µM (series often up to 9.22 µM), for the others: top-dose activation, negative = inhibition, hits mostly activators; further: % of control where 0% means no effect; nearly all actives have a fitted effect of over 60% in size
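Luminescence read-out: Huh7 cells stably expressing Rab9-luciferase, treated 24 h with compound at 37 °C, then lysed with luciferase reagent for 10 min at ambient before reading.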
NPC1 promoter act: NPC1 promoter activation | Huh7 NPC1 promoter luciferase reporter, 24 h | Potency, µM (top dose mostly 9.22 µM), for the others: top-dose activation, hits mostly activators | 2.4% of 320,000 active; further: % of control where 0% means no effect; nearly all actives have a fitted effect of over 60% in size
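Luminescence read-out of NPC1 promoter-driven luciferase in stably transfected Huh7 cells; compounds delivered in DMSO and left 24 h at 37C, 5% CO2, qHTS titration format.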
SMN2 splice enh: SMN2 splice variant enhancement | HEK293 SMN2-luciferase splicing reporter, luminescence, 30-36 h | Potency, µM (doses to about 46.1 µM), without a hit: at the top dose activity change, positive = activation, usual class: activators | 2.8% of 210,000 active | AID 1458; further: % of control where 0% means no effect; nearly all actives have a fitted effect of over 55% in size
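HEK293 cells carry an SMN2 […]–luciferase reporter in which exon 7 inclusion puts luciferase in frame. Cells were plated 10-12 h before compound addition, then incubated 30-36 h at 37C. ONE-Glo luminescence was read; sodium butyrate at 4.5 mM final served as control.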
ELG1 genotox: inducers of genotoxicity in HEK293T ELG1-luciferase cells. 1.3% of 330,000 active. AID 504466. HEK293T ELG1-luciferase reporter, luminescence, 16 h. Potency, µM (top dose mostly 46 µM), inactives show at the top dose activity change, positive = activation, hits mostly activators; further: % of control where 0% means no effect; nearly all actives have a fitted effect of over 60% in size
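HEK293T cells expressing luciferase-tagged ELG1 were exposed to compound or DMSO vehicle for 16 hr at 37 °C and 5% CO2. Luciferase activity was then measured with ONE-Glo after 30 min at room temperature.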
An asterisk follows results filed as active; ? = inconclusive; / = not tested or not shown; [ ] = dose if it differs, or a comment. This is a sample that favours compounds with a hit; in the whole collection about 9.2% have one here. The call rests on the fitted dose curve; in most records, active means well fitted curve in the direction sought with a large enough effect; inconclusive means small, poorly fitted or top-dose-only effect, or another doubt; inactive means no such curve, though single readings can be large; an effect the other way counts as inactive or inconclusive. Potency means the concentration at half of the fitted maximal effect.

SMILES | FLuc counter | ELG1 repair inh | Rab9 promoter act | NPC1 promoter act | SMN2 splice enh | ELG1 genotox
O=C(CN1C(=O)NC2(CCCCC2)C1=O)Nc1ccc2c(c1)OCCCO2 | 12µM* | ? | 3.2µM* | 3.2µM* | / | ?
COc1ccc(C(=O)Nc2ccc(N3CCN(c4ccc(OC)cc4)CC3)c(C#N)c2)cc1 | 2% | 28% | -1% | 1% | 10µM* | 3%
CC1CCN(C(=O)C2CCN(c3ncnc4c3nc3n4CCCCC3)CC2)CC1 | -2% | -3% | 0% | -3% | / | -8%
Cc1cc(NC(=O)CSc2nnc(-c3cccc(F)c3)n2N)no1 | / | 8% | 10% | -7% | / | 2%
Cc1cc(C(=O)Nc2nc3c(s2)CCCC3)no1 | 4.8µM* | ? | 0.79µM* | 1.6µM* | ? | 0.79µM*
Cc1nc2ccccn2c1C(=O)N/N=C/c1ccc([N+](=O)[O-])o1 | -6% | 10µM* | -6% | -9% | -37% | -7%
COc1cc2[nH]c(C(=O)NCc3ccccc3)cc2c(OC)c1OC | 3% | 2% | -5% | -2% | / | 14%
Cc1cc(C)n2nc(-c3cccnc3)nc2n1 | -12% | 14% | 2% | 0% | -6% | 2%
C=CCSc1nc2ccccc2c(=O)[nH]1 | -5% | 30% | -18% | 1% | 12% | 7%
Cc1ccc(O)c(-c2cc3ccccc3[nH]2)c1 | 27µM* | ? | 17% | 21% | 12% | 4%
C(=N\Nc1ccc2ccccc2n1)/c1ccc2c(c1)OCCO2 | 0.067µM* | ? | -20% | -23% | -77% | ?
NNC(=O)c1ccc(CSc2nc3ccccc3[nH]2)cc1 | -4% | -6% | 3% | -2% | 21% | 0%
Cc1ccc(C(=O)COC(=O)c2cc(=O)[nH]c3ccccc23)cc1 | ? | 25% | 3% | 6% | ? | ?
CC(=O)c1cc2c(=O)c3cc(C)ccc3oc2nc1C | 8.5µM* | ? | 3.5µM* | ? | 13µM* | 10µM*
CCC(=O)Nc1ccc2c(c1)ncn2-c1ccccc1OC | -13% | 2% | -2% | 2% | 4% | 2%
CCN(CC(=O)NC1CCCC1)S(=O)(=O)c1ccc(F)cc1 | 1% | 12% | -3% | -1% | / | 0%
COCCCN1C(=O)C(=O)/C(=C(/O)c2ccc(S(=O)(=O)N3CCOCC3)cc2)C1c1ccc(C(C)C)cc1 (centres undefined) | 3% | ? | 3% | -1% | / | 1%
COc1ccc(C(=O)N/C(=C\c2cn(S(=O)(=O)N(C)C)c3ccccc23)C(=O)N2CCN(C)CC2)cc1 | 0% | -9% | -1% | -6% | / | -3%
COc1ccc(-n2ccc(-c3nn(-c4cccc(C(F)(F)F)c4)ccc3=O)n2)cc1 | -2% | 8.2µM* | -1% | -8% | -18% | -1%
Cc1ccc(-c2cc(C(=O)N3CCN(c4ccc(F)cc4)CC3)c3ccccc3n2)o1 | 3.4µM* | 0% | 16% | 2% | 14% | -7%
Fc1cccc(-c2cc3nc4c(c(N5CCC6(CC5)OCCO6)n3n2)CCCC4)c1 | 15µM* | ? | 0% | -1% | 11% | ?
COc1ccc(-c2cn3c(n2)sc2cc(C(=O)NCc4ccccc4)ccc23)cc1 | 2% | / | / | / | / | /
COc1ccc(Cn2c(O)c(C=Nc3ccc(O)cc3)c3ccccc3c2=O)cc1 | -8% | 23µM* | -2% | -3% | -13% | -3%
Cc1cc(C)cc(NC(=O)C2CCCN(c3nc(C)cc(C)n3)C2)c1 (centres undefined) | 7% | 3% | -5% | -2% | -8% | -2%
COC(=O)c1c(NC(=O)c2c(OC)cccc2OC)sc2c1CCCC2 | ? | / | / | / | 4% | /
SMILES | FLuc counter | ELG1 repair inh | Rab9 promoter act | NPC1 promoter act | SMN2 splice enh | ELG1 genotox
CC(C)N1CCC(N2CCN(Cc3ccc(-c4ccc(Cl)cc4)o3)CC2CCO)CC1 (centres undefined) | -1% | ? | -3% | -5% | / | 3%
CCn1nnc(NC(=O)c2ccc(-c3ccc(Cl)cc3)o2)n1 | 17µM* | ? | 20% | 19% | 26% | ?
COc1cc(/C=C/C(=O)OCC(=O)N2CCN(S(=O)(=O)c3ccc(C)cc3C)CC2)ccc1O | 0% | 21µM* | -3% | -1% | 5% | -5%
Cn1c(-c2ccccc2)cc2onc(-c3ccccc3)c2c1=O | 0.17µM* | ? | 40µM* | 0.079µM* | / | ?
N#C/C(=N\O)c1nc(-c2ccccc2)cs1 | -11% | -4% | 1% | 1% | -9% | 0%
CCCC(=O)n1nc(-c2ccco2)nc1SCc1ccccc1 | 9.5µM* | ? | 17% | 13% | ? | 8%
Cc1cc(C)c2c(N=NN3CCCCC3)[nH]nc2n1 | 19µM* | ? | 23% | 20% | 1% | 17%
O=C(NC1CCC1)C1CCC(=O)N(Cc2ccccc2F)C1 (centres undefined) | -1% | ? | 12% | -6% | / | 0%
C=CCN(C(=O)C1=NN(C2CCS(=O)(=O)C2)C(=O)CC1)c1nc(-c2ccc([N+](=O)[O-])cc2)cs1 (centres undefined) | -18% | ? | 2.8µM* | 4µM* | 11µM* | 12%
COc1ccc(-n2c(C)cc(/C=C3\SC(=S)NC3=O)c2C)cc1 | 5.4µM* | ? | ? | ? | / | 4%
Cc1ccccc1C(=O)NNC(=O)c1cccn1C | -15% | ? | 16% | 21% | / | ?
c1ccc(CN2CCN(CCCNc3ccc4nnc(-c5ccccc5)n4n3)CC2)cc1 | -3% | 18µM* | -5% | -1% | -6% | -11%
Cc1ccc(C(=O)COC(=O)c2cnccn2)cc1[N+](=O)[O-] | 6% | -2% | -4% | 2% | 7% | 1%
COc1ccc(-c2cn3c(C)c(C(=O)N4CCN(c5ccc(F)cc5)CC4)sc3n2)cc1 | ? | 0% | -8% | 1% | -34% | 13%
COc1ccc(/C(N)=N/OC(=O)c2cccc([N+](=O)[O-])c2C)cc1 | 17µM* | ? | 26% | 20% | 27% | ?
COc1ccc(C2CC2C(C)=O)cc1 (centres undefined) | -5% | 3% | -2% | 0% | 2% | 0%
CSc1nc(-c2ccccc2F)c(C#N)c(=O)n1C | 0% | 18% | 3% | -3% | -1% | -8%
CCCOc1ccc(CSc2n[nH]c(C)n2)cc1 | 19µM* | ? | 2.8µM* | 2.8µM* | / | ?
N#CC(C(=O)c1ccccc1)=C1SCCS1 | ? | ? | 5% | 24% | / | 15%
